Rows were chosen to be rich in hits. Some 27% of all compounds tested hit in one or more screens of this group.
CYP2C19 activ = human CYP2C19 activators, primary screen, biochemical, luminescence; Cytochrome P450 2C19 (Homo sapiens), P33261; recombinant CYP2C19, luciferin-H EGE luminescence; stronger effect = higher value; 0 = fully inhibited enzyme, 1 = untreated enzyme; activation factor at 5 µM; 96,000 tested, under 10 active; AID 1025, 2008;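 active = activation factor of at least 2 at 5 µM in the primary screen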;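 note: 0 = wells with 2.5 mM tranylcypromine and 1 = vehicle-only wells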
CYP2C19 inhib = blockers of cytochrome P450 2C19 activity – biochemical, luminescence, ADME assay, primary screen. P33261. CYP2C19 Supersomes, luciferin-H EGE luminescence, 30 min. inhibition, % at 5 µM. 96,000 tested, 21% active;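 active = CYP2C19 inhibition above a set limit at 5 µM in the primary screen, cut at about 50% in these data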;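 note: plate controls were negative control wells for no effect and 2.5 mM tranylcypromine positive control for full effect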
Cav32 inh = Cav3.2 calcium influx blockers – cell-based, Fluo-4 calcium fluorescence, FDSS, MLSMR library, primary screen; 100,000 tested, 4% active; AID 449739, 2010; B-score at 10 µM; Cav3.2-expressing cells; stronger effect = lower value; Voltage-dependent T-type calcium channel subunit alpha-1H (Homo sapiens), O95180;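 active = single-dose well whose peak fluorescence ratio is a statistical outlier from its plate by either plate-standardised score or position-corrected B-score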
CYP2C9 act = human CYP2C9 activators, primary screen, biochemical, luminescence; Cytochrome P450 2C9 (Homo sapiens), P11712; recombinant CYP2C9, luciferin-H conversion; stronger effect = higher value; factor 1 = untreated enzyme, 0 = blocked; activation factor at 5 µM; 96,000 tested, 1.4% active; AID 1024, 2008;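 active = activation factor of 2 or more for CYP2C9 at a 5 µM dose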;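 note: 0 = sulfaphenazole-blocked wells and 1 = vehicle-only wells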
Target sequence (P11712 whole entry, looked up): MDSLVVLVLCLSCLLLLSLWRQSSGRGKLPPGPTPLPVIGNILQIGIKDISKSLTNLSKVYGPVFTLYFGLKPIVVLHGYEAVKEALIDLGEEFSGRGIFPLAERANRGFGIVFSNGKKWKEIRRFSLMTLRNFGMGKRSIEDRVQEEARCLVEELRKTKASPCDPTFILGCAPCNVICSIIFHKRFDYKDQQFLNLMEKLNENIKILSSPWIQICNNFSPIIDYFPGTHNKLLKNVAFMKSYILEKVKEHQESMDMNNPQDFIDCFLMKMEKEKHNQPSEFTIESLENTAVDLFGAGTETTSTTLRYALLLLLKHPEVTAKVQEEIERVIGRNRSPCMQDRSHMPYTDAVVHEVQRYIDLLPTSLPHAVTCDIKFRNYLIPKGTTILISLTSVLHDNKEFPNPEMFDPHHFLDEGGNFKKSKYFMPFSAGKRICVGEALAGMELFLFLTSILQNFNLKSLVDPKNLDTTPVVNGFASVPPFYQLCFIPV
CYP2C9 inh = blockers of cytochrome P450 2C9 activity – biochemical, luminescence, ADME assay, primary screen; P11712; CYP2C9 Supersomes, luciferin-H conversion; inhibition, % at 5 µM; 96,000 tested, 20% active; AID 777, 2007;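 active = blocking of liver enzyme CYP2C9 beyond about 50% at 5 µM, limit read from the data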
Numbers without * were called inactive; . = no result given.

SMILES | CYP2C19 activ | CYP2C19 inhib | Cav32 inh | CYP2C9 act | CYP2C9 inh
Cc1cc(C(=O)CSc2nc3ccccc3n2C)c(C)n1C | 0.7 | 33 | 0.68 | 3.4* | -239
CCOC(=O)C(C)Oc1ccc(=O)n(-c2ccccc2)n1 (stereo not drawn) | 0.7 | 33 | 0.93 | 1 | 2
Cc1ccc(S(=O)(=O)N2CCN(S(=O)(=O)N3CCOCC3)CC2)c(C)c1 | 0.5 | 49 | -0.031 | 1.4 | -37
COCCn1c(=O)[nH]c2cc(C(=O)OC)ccc2c1=O | 1 | 1 | 0.42 | 0.9 | 8
CC(C)(Cl)C1Cc2cc3ccc(=O)oc3cc2O1 (stereo not drawn) | 1 | -2 | -0.32 | 1 | -1
CC(C)(C)OC(=O)N[C@@H](Cc1ccccc1)c1nnc(S(=O)(=O)Cc2cccc(F)c2)o1 | 0.6 | 42 | . | 0.4 | 60*
COc1ccc([N+](=O)[O-])cc1NC(=O)CC(C)c1ccccc1 (stereo not drawn) | 0.3 | 72* | -3.4 | 1.5 | -48
CCOc1cc(NC(=S)NCC(C)C)c(OCC)cc1NC(=O)c1cccs1 | 1 | 2 | -1.9 | 0.9 | 8
CCC1=NN(C(=O)C(=O)NCCc2ccccc2)C(O)(C(F)(F)F)C1 (stereo not drawn) | 0.9 | 7 | -0.54 | 0.8 | 16
O=C(O)c1ccccc1C(=O)N1CC=C(c2ccccc2)CC1 | 1.2 | -16 | 1.4 | 1.1 | -6
O=C(Cn1nnc(-c2cccc(C(F)(F)F)c2)n1)NC1CCCC1 | 1 | 2 | -0.97 | 2.5* | -149
O=[N+]([O-])c1ccc(Sc2cccc3cccnc23)cc1 | 0.2 | 84* | -1.5 | 0.6 | 42
CCc1sc(NC(=O)COC)nc1-c1ccccc1 | 0.2 | 75* | 0.44 | 0.4 | 57*
Cc1ccc(C)c(S(=O)(=O)C(C#N)c2nc3ccccc3nc2N2CC(C)OC(C)C2)c1 (stereo not drawn) | 0.5 | 52* | -5.7* | 0 | 99*
FC(F)(F)Oc1ccc(Nc2nc3ccccc3o2)cc1 | 1 | 4 | -0.14 | 0.2 | 76*
CCCS(=O)(=O)N1CCCC(C(=O)NCCCN2CCN(c3ccc(F)cc3)CC2)C1 (stereo not drawn) | 0.9 | 7 | 0.3 | 2.7* | -169
O=C(O)CSc1nnc(CNc2cccc(C(F)(F)F)c2)n1Cc1ccco1 | 1.2 | -24 | 0.018 | 1.2 | -25
Cn1c(SCc2cnc(-c3ccccc3)s2)nnc1C1COc2ccccc2O1 (stereo not drawn) | 0.1 | 90* | -4.9* | 0.5 | 49
CCOC(=O)C1CCN(C(c2cc3ccc(C)c(C)c3[nH]c2=O)c2nnnn2C2CCCCC2)CC1 (stereo not drawn) | 0.2 | 80* | -2.2 | 0.1 | 90*
CCC(C)(C)n1nnnc1C(c1ccc2ncccc2c1)N1CCN(c2nc3ccccc3s2)CC1 (stereo not drawn) | 0.9 | 7 | -3.3 | 0.1 | 88*
COc1ccccc1C1CC(c2c(-c3ccccc3)c3cc(Cl)ccc3[nH]c2=O)=NN1S(C)(=O)=O (stereo not drawn) | 0.7 | 28 | 0.59 | 0.4 | 60*
Nc1ccc2c(c1)C(=O)C(=O)c1ccccc1-2 | 0 | 98* | 0.061 | 0.1 | 87*
COc1ccc(N2CCN(C(=O)C(C)(C)Oc3ccc(Cl)cc3)CC2)cc1 | 0.3 | 74* | -2.5 | 0.1 | 90*
O=C(NC1CCCCC1)C(c1cccnc1)N(C(=O)c1csnn1)C1CCCC1 (stereo not drawn) | . | . | 1 | . | .
O=C(NCc1ccccc1)N(Cc1nc2ccccc2c(=O)[nH]1)C1CCCC1 | 0.6 | 43 | 0.62 | 0.5 | 53*
SMILES | CYP2C19 activ | CYP2C19 inhib | Cav32 inh | CYP2C9 act | CYP2C9 inh
CCCc1n[nH]c2c1/C(=N\O)CCC2 | 1 | 4 | -1.1 | 1 | -4
O=C(CN1CCN(c2ccc(F)cc2)CC1)Nc1ccc(F)c(F)c1 | 0.7 | 31 | . | 0.7 | 32
C#CCNC(=O)C1=C[C@H](c2ccc(C(F)(F)F)cc2)C[C@H](OCc2ccc(CO)cc2)O1 | . | . | -0.7 | . | .
C=CCc1ccccc1OCC(O)CN(C(C)C)C(C)C (stereo not drawn) | 0.9 | 13 | -1 | 0.9 | 5
Cc1ccc(NS(=O)(=O)c2cc(C(N)=O)ccc2C)cc1 | 0.1 | 94* | 0.41 | 0.3 | 67*
c1ccc(CCNc2nc(-c3cccnc3)cs2)cc1 | 0.1 | 92* | -0.62 | 0.4 | 59*
O=C(CS(=O)(=O)c1cccc(C(F)(F)F)c1)Nc1ccccc1Cl | 0.4 | 60* | -0.19 | 1.9 | -87
Cc1cc(F)ccc1NCc1cccnc1 | 0.5 | 50* | 0.59 | 1.1 | -8
CC1CCCN(S(=O)(=O)Cc2ccc(Cl)cc2)C1 (stereo not drawn) | 0 | 97* | 0.0099 | 1 | -1
COc1ccc(CCn2c(N3CCN(Cc4ccccc4)CC3)nc3c2c(=O)[nH]c(=O)n3C)cc1 | 0.4 | 62* | 0.13 | 0.6 | 43
COc1ccccc1C(=O)OCn1nnc2ccccc2c1=O | . | . | 0.055 | . | .
Cc1ccc(CN2C(=O)CCSc3ccc(Cl)cc32)cc1 | 0.6 | 36 | -4.9* | 0.8 | 17
O=C(c1ccccc1F)N1CCN(S(=O)(=O)c2ccc3c(c2)OCCO3)CC1 | 0.1 | 93* | -0.4 | 0.5 | 49
CCc1cc2cccc(C)c2nc1SCC(=O)N1CCN(C(=O)c2ccco2)CC1 | 0.6 | 42 | . | 0.4 | 57*
CC(C)NC(=O)C1CCN(C(=O)C(C(=O)c2ccccc2)n2cc(Cl)ccc2=O)CC1 (stereo not drawn) | 1 | 1 | 1.1 | 1 | 4
COc1ccc(-c2nnc3ccc(SCC(=O)N4CCCCC4)nn23)cc1OC | 1 | 0 | 2.3 | 1.1 | -6
C=C(C)c1cccc(C(C)(C)NC(=O)N2CCOCC2)c1 | 0.4 | 56* | 0.61 | 0.8 | 17
Cc1cnc(C(=O)Nc2nccs2)cn1 | 1 | -2 | 0.92 | 1.1 | -7
O=C1NC(O)(c2ccccc2)Oc2ccccc21 (stereo not drawn) | . | . | 0.86 | . | .
O=C(CCCn1c(=O)c2sccc2n(CC(=O)OCc2ccccc2)c1=O)NCc1ccco1 | 0.5 | 51* | -3.2 | 1 | 2
O=C(CSCc1ccccc1)Nc1cccc(C(=O)Nc2ccccc2C(=O)O)c1 | 0.9 | 10 | -4 | 0 | 95*
Cc1ccc(OC(=O)c2ccc(S(=O)(=O)N(C)C)cc2)c(-n2nc3ccccc3n2)c1 | 0.8 | 16 | -0.37 | 0.7 | 28
Cn1c(SCc2cc(=O)n3cc(Br)ccc3n2)nnc1C1COc2ccccc2O1 (stereo not drawn) | 0.7 | 30 | 2.4 | 0.5 | 54*
CC1CCCC(C)N1C(=O)CSc1nnc(CSc2ncccn2)n1C (stereo not drawn) | 1 | 0 | 0.85 | 1.1 | -8
Cc1ccc2nc3c(cc(C#N)c(=N)n3CC3CCCO3)c(=O)n2c1 (stereo not drawn) | 1 | 2 | . | 0.9 | 5
CC1(C)CC(=O)C2=C(C1)N(c1ccccc1C#N)C(N)=C(C#N)C2c1cccs1 (stereo not drawn) | 0.7 | 25 | -0.79 | 0.3 | 71*
